VHR inh color: inhibitors of human VHR1 phosphatase (DUSP3) | recombinant VHR phosphatase, colorimetric substrate read-out | inhibition, % at 20 µM | P51452 | AID 1992 | 50,000 tested, 0.7% active; in the data active = inhibition above about 60%
Target sequence (P51452 whole entry, looked up): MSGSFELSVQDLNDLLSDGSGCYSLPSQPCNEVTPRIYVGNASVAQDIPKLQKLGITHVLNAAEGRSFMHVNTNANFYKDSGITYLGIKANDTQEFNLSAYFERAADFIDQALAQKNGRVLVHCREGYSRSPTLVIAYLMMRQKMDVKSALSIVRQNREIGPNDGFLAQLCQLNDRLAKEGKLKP
* = called active by the depositor. This excerpt belongs to a sample that is enriched for hits.

SMILES	VHR inh color
COc1ccc(CN2C(=O)NC(=O)/C(=C\C=C\c3ccccc3)C2=O)cc1	7.9
CCOC(=O)c1c(NC(=O)/C=C/c2ccc(OC)cc2)sc(C)c1C	-20.8
S=C(Nc1ccc(Cl)cc1Cl)NC1CCCC1	-2.2
CCc1cc(C)nc2cc(-c3ccccc3)nn12	-14.3
CC(C)(C)NC(=O)c1ccc(N2C(=O)c3ccc([N+](=O)[O-])cc3C2=O)cc1	-41.1
O=C1CC(c2ccccc2F)c2cc(Br)c3ccccc3c2N1 (stereo not drawn)	-4.5
Cn1c(=O)c2c(nc(Sc3nc4ccccc4n3Cc3ccccc3)n2C)n(C)c1=O	-13.0
O=C1C=CC(=O)N1c1ccc(Cl)cc1[N+](=O)[O-]	5.8
CCCOC(=O)c1ccc(NC(=O)c2cccc(OCc3ccccc3)c2)cc1	-10.2
O=C(/C=C/c1ccco1)NCCCCNC(=O)/C=C/c1ccco1	26.2
C=C(C)Cn1c(-c2ccccc2Br)n[nH]c1=S	9.5
Cc1ccc(C)n1-c1ccc(C(=O)NN)c(Cl)c1	90.1*
COc1cccc(-c2cc(C(=O)Nc3sc(C)c(C)c3C(N)=O)c3ccccc3n2)c1	6.7
Cc1ccc(/C=C2\C(=O)NC(=S)N(c3ccc(Br)cc3)C2=O)o1	26.2
O=C1C(Cl)=CC(=NS(=O)(=O)c2ccccc2)C=C1Cl	75.9*
CCc1ccc(OCC(=O)Nc2ccccc2C(F)(F)F)cc1	111.8*
Cn1c(=O)c2c([nH]c(=S)n2Cc2ccc(Cl)c(Cl)c2)n(C)c1=O	113.9*
COc1cc(C2CC(=O)Nc3c2cc(Br)c2ccccc32)cc(OC)c1OC (stereo not drawn)	3.5
CC1=NN(c2ccccc2)C(=O)/C1=C\c1ccc(N2CCOCC2)c([N+](=O)[O-])c1	16.2
Cc1cccc(NC(=O)c2cc(-c3cccs3)nc3ccccc23)c1	-11.3
COc1cccc2cc(C(=O)Nc3sc4c(c3C#N)CCCC4)c(=O)oc12	2.4
O=[N+]([O-])c1ccc(Oc2ccc(S(=O)(=O)Nc3ccc(Cl)cc3)cc2)cc1	0.1
O=C(O)c1ccc(-c2cc(Cl)ccc2Cl)o1	2.4
Cc1cccn2c(=O)c(/C=C3\SC(=S)N(Cc4ccccc4)C3=O)c(N3CCOCC3)nc12	-13.1
CCN(C(=O)c1ccccc1[N+](=O)[O-])c1ccccc1	-8.7
SMILES	VHR inh color
O=C(Nc1ccccc1C(F)(F)F)c1ccc(Cl)cc1Cl	-20.2
O=Cc1ccc(-c2ccc(Cl)c(C(=O)O)c2)o1	-35.6
COCCOC(=O)c1ccc(NC(=O)COc2cc(C)ccc2C(C)C)cc1	-9.8
COc1cc(N)ccc1-n1c(C)ccc1C	70.1*
NC1=NC(=O)/C(=C\c2ccc(-c3cccc(C(=O)O)c3)o2)S1	-14.8
CC1=C(C(=O)OC(C)C)C(c2ccccc2F)CC(=O)N1 (stereo not drawn)	117.7*
CCCC(=O)Nc1ccc2oc(-c3cc(Br)ccc3Cl)nc2c1	9.5
CCOc1ccc(N2C(=O)/C(=C/c3ccc(C)cc3)C(=O)NC2=S)cc1	7.8
CCNC(=O)c1ccc(Cl)cc1Cl	0.4
CCOC(=O)c1c(NC(=S)Nc2ccccc2)sc2c1CCCCC2	-7.2
O=C(Nc1ccc(-c2nc3ncccc3o2)cc1)c1cccc(OCc2ccccc2)c1	1.6
CC1=C(C(=O)OCc2ccccc2)C(c2ccccc2OC(C)C)CC(=O)N1 (stereo not drawn)	0.2
O=C1S/C(=C\c2cccc(Cl)c2)C(=O)N1c1ccc(Cl)cc1	7.7
CCOc1ccc(NC(=O)CN(c2ccc(OC)cc2OC)S(=O)(=O)c2ccc(C)cc2)cc1	9.7
CC1CCN(c2ccc(C=C3C(=O)c4ccccc4C3=O)cc2[N+](=O)[O-])CC1	-33.5
Fc1ccc(NC(=S)NCCN2CCOCC2)cc1	91.1
CCN1C(=O)/C(=C\c2ccc(-c3ccc(C(=O)O)cc3)o2)SC1=S	0.2
O=C(c1ccco1)N(C(=O)c1ccco1)c1cc(C(F)(F)F)ccc1Cl	-9.6
O=C(Nc1ccc([N+](=O)[O-])cc1)C1C(c2ccccc2)=C1c1ccccc1	-0.9
Oc1ccc(C2Nc3ccc4ccccc4c3C3C=CCC32)cc1 (stereo not drawn)	76.5*
CCC(=O)N1c2ccc3ccccc3c2C2C=CCC2C1c1ccc(F)cc1 (stereo not drawn)	8.0
Cc1ccc(C(C)C)c(OCC(=O)Nc2cccc(S(N)(=O)=O)c2)c1	3.8
N#Cc1c(C(F)(F)F)cc(-c2ccccc2)nc1SCC(=O)NCC(=O)O	-27.5
CCOC(=O)C1=C(O)/C(=C/c2ccccc2)SC1=Nc1ccccc1	-1.6
CCOC(=O)C1=C(O)/C(=C/c2cccnc2)SC1=Nc1cccc(Cl)c1	-4.9
SMILES	VHR inh color
COc1ccc(C(=O)c2ccc(OC)c(N)c2)cc1N	5.2
Cc1ccc(C=C2C(=O)NC(=S)N(c3ccccc3Cl)C2=O)o1	-4.8
O=C(COc1ccccc1)Nc1ccc(O)c(-c2nc3ccccc3o2)c1	3.2
O=C1/C(=C/c2cccc(Cl)c2Cl)SC(=S)N1c1ccc([N+](=O)[O-])cc1	-23.4
Cc1ccc(C)n1-c1ccc(O)c(C(=O)O)c1	1.5
Cc1ccc(-c2cc(C(=O)Nc3ccc(Br)cc3)c3ccccc3n2)o1	2.3
O=C(/C=C/c1ccco1)NCc1ccc2c(c1)OCO2	-2.8
O=C1c2ccccc2CCC1C1(O)C(=O)Nc2ccc(Br)cc21 (stereo not drawn)	116.9*
NC1=NC(=O)/C(=C\c2ccc(-c3ccccc3Cl)o2)S1	-10.9
O=[N+]([O-])c1ccc(C2Nc3ccc([N+](=O)[O-])cc3C3C=CCC32)cc1 (stereo not drawn)	-17.7
O=C(Nc1ccc([N+](=O)[O-])cc1)C1C2C3CCC(C3)C12 (stereo not drawn)	84.4*
S=C(NCCN1CCOCC1)Nc1ccccc1	98.8*
CCOC(=O)C1=C(O)/C(=C/c2ccc(O)cc2)SC1=Nc1ccccc1	-16.2
CC1=CC(=O)C=C/C1=N\S(=O)(=O)c1ccc(C)cc1	28.2
COc1ccc(C=Nc2ccccc2Cl)c2ccccc12	-1.5
CN1C(=O)C(=Cc2ccc(N3CCCC3)c([N+](=O)[O-])c2)C(=O)N(C)C1=O	90.5*
COC(=O)c1ccc(/C=C2/C(=O)NC(=O)N(c3cccc(C)c3)C2=O)cc1	10.1
O=C1C(Cl)=C/C(=N\S(=O)(=O)c2ccc(Cl)cc2)C(Cl)=C1Cl	96.0*
COc1ccc(/C=C2/SC(=O)NC2=O)c2ccccc12	6.3
COc1ccc(-c2nc3cc(N)ccc3o2)cc1OC	-1.1
NC1=NC(=O)/C(=C\c2ccc(-c3ccc([N+](=O)[O-])cc3)o2)S1	77.0*
COc1ccc(/C=C2\C(=O)NC(=S)N(c3ccc(Br)cc3C)C2=O)cc1OC	98.2
COc1ccc(CC2S/C(=N\N=C\CCc3ccc(C)o3)NC2=O)cc1 (stereo not drawn)	1.6
CC(=O)c1cccc(NC(=O)c2ccc(-c3ccc(Cl)cc3Cl)o2)c1	109.2*
COc1cccc2cc(C(N)=O)c(=O)oc12	-19.8
Cc1sc(NC(=O)c2cc(-c3cccs3)nc3ccccc23)c(C(N)=O)c1C	88.4*
O=S(=O)(NCCCNS(=O)(=O)c1ccc(Cl)cc1)c1ccc(Cl)cc1	-12.7
O=[N+]([O-])c1ccc(N=Cc2c[nH]c3ccccc23)cc1	-3.8
Cc1oc2c(CN(CC(C)C)CC(C)C)c(O)ccc2c(=O)c1-c1nc2ccccc2s1	-12.5

Bioassay records deposited in PubChem by Sanford-Burnham Center for Chemical Genomics.
